# According to PubChem BioAssay (Tox21):
# Inconclusive results are not listed. The source made the active and inactive calls. Calls follow the shape of the dose curve; as a rule, active = well fitted curve in the direction sought with a large enough effect in the repeat runs; inconclusive = weak or mixed curves; inactive = no such curve, though single readings can be large; an effect the other way counts as inactive or inconclusive.
# Assay: qHTS RealTime-Glo MT Cell Viability Assay in HEK293 cells - 16 hour (AID 1224872); also: top concentration of the series differs between compounds; nearly all actives have a fitted effect of over 50% in size
# Conditions: RealTime-Glo luminescence; series mostly up to 76.8 µM; activity change, negative = cytotoxicity: at the top concentration
# In short: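 Luminescence generated by NanoLuc from substrate produced by living HEK293 cells served as the viability signal. Each value reflects the reading at its stated time point during continuous 40 h compound exposure at 37 C.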
# % is scaled to controls: 0 for no effect and ±100 for the full control effect.
row,Structure (SMILES),"activity change, negative = cytotoxicity"
1,O=C(NCC1CN(c2ccc(N3CCOCC3=O)cc2)C(=O)O1)c1ccc(Cl)s1 (centres undefined),-19.7% [at 35.3 µM] (inactive)
2,CC(COCCO)OCCO (centres undefined),5.9% (inactive)
3,CCC(C)(C)CC,-10.9% (inactive)
4,CC[N+](C)(CC)CCOC(=O)C(O)(c1ccccc1)C1CCCCC1 (centres undefined),5.43% [at 35.3 µM] (inactive)
5,CN1CCC(N(Cc2cccs2)c2ccccc2)CC1,-8.63% [at 35.3 µM] (inactive)
6,C[N+]1(CC2COC(c3ccccc3)(C3CCCCC3)O2)CCCCC1 (centres undefined),-19.1% [at 35.3 µM] (inactive)
7,NCCCN1CCOCC1,-4.2% (inactive)
8,CC(=O)[O][Al],22.7% (inactive)
9,CC(=O)[O][Al][O]C(C)=O,7.04% (inactive)
10,CCCCC(CC)COC(=O)CCCCCCCCC(=O)OCC(CC)CCCC (centres undefined),-1.28% (inactive)
11,CN(C)CCOC(c1ccccc1)c1ccc(Br)cc1 (centres undefined),-22.9% [at 35.3 µM] (inactive)
12,C[Si](C)(CCCN)O[Si](C)(C)CCCN,-10.5% (inactive)
13,CCC(C)O (centres undefined),11.4% (inactive)
14,Nc1cccc([N+](=O)[O-])c1,4.98% (inactive)
15,Nc1ccc([N+](=O)[O-])c(C(F)(F)F)c1,-2.59% [at 35.3 µM] (inactive)
16,O=C(O)c1nc(Cl)c(Cl)c(Cl)c1Cl,14.2% (inactive)
17,CC(C)OC(=O)C(C)N(C(=O)c1ccccc1)c1ccc(F)c(Cl)c1 (centres undefined),-13.5% (inactive)
18,C[C@@H](c1ncncc1F)C(O)(Cn1cncn1)c1ccc(F)cc1F (some centres undefined),1.23% [at 35.3 µM] (inactive)
19,OC(C#CCN1CCCC1)(c1ccccc1)c1ccccc1,-14.3% [at 35.3 µM] (inactive)
20,CCC(Cl)CCC(Cl)C(Cl)CC(Cl)C(Cl)C(Cl)CCl (centres undefined),-12.3% (inactive)
21,O=[N+]([O-])c1ccc(NCCO)c(OCCO)c1,-9.82% (inactive)
22,CCCCC/C=C\C/C=C\CCCCCCCC(=O)NC(C)c1ccccc1 (centres undefined),-19.6% [at 35.3 µM] (inactive)
23,CN1Cc2cc(C(=O)N3CCC(C4CCNCC4)CC3)ccc2NC(CC(=O)O)C1=O (centres undefined),-4% [at 35.3 µM] (inactive)
24,COC(C)(C)CCO,0.428% (inactive)

# Assay: qHTS RealTime-Glo MT Cell Viability Assay in HepG2 cells - 8 hour (AID 1224873); also: nearly all actives have a fitted effect of over 55% in size
# Conditions: RealTime-Glo luminescence; series mostly up to 76.8 µM; viability change, negative = cytotoxic: at the top concentration
# In short: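 HepG2 cells mixed with RealTime-Glo MT reagents (NanoLuc plus cell-permeant prosubstrate) were seeded at 600 cells/well, incubated 5 h at 37 C/5% CO2, then pinned with compounds in DMSO; nonlytic luminescence tracked viability during 40 h treatment.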
row,Structure (SMILES),"viability change, negative = cytotoxic"
1,CC(COCCO)OCCO (centres undefined),7.53% (inactive)
2,CCC(C)(C)CC,-4.2% (inactive)
3,CC[N+](C)(CC)CCOC(=O)C(O)(c1ccccc1)C1CCCCC1 (centres undefined),-2.53% [at 35.3 µM] (inactive)
4,CN1CCC(N(Cc2cccs2)c2ccccc2)CC1,-10.9% [at 35.3 µM] (inactive)
5,NCCCN1CCOCC1,2.78% (inactive)
6,CC(=O)[O][Al],-1.15% (inactive)
7,NC(=O)C(c1ccccc1)(c1ccccc1)[C@@H]1CCN(CCc2ccc3c(c2)CCO3)C1,-7.84% [at 35.3 µM] (inactive)
8,CC(=O)[O][Al][O]C(C)=O,-3.92% (inactive)
9,CCCCC(CC)COC(=O)CCCCCCCCC(=O)OCC(CC)CCCC (centres undefined),-1.32% (inactive)
10,C[Si](C)(CCCN)O[Si](C)(C)CCCN,-2.38% (inactive)
11,CCC(C)O (centres undefined),-0.498% (inactive)
12,Nc1cccc([N+](=O)[O-])c1,0.0179% (inactive)
13,NS(=O)(=O)c1ccc(N2CCCCS2(=O)=O)cc1,5.75% [at 35.3 µM] (inactive)
14,Cc1ncc(CO)c(C=O)c1O,0.473% [at 35.3 µM] (inactive)
15,OC[C@H]1O[C@@H](OCCc2ccc(O)cc2)[C@H](O)[C@@H](O)[C@@H]1O,0.259% [at 35.3 µM] (inactive)
16,Nc1ccc([N+](=O)[O-])c(C(F)(F)F)c1,8.74% [at 35.3 µM] (inactive)
17,O=C(O)c1nc(Cl)c(Cl)c(Cl)c1Cl,2.94% (inactive)
18,CC(C)OC(=O)C(C)N(C(=O)c1ccccc1)c1ccc(F)c(Cl)c1 (centres undefined),-14.6% (inactive)
19,C[C@@H](c1ncncc1F)C(O)(Cn1cncn1)c1ccc(F)cc1F (some centres undefined),6.86% [at 35.3 µM] (inactive)
20,OC(C#CCN1CCCC1)(c1ccccc1)c1ccccc1,1.25% [at 35.3 µM] (inactive)
21,CCC(Cl)CCC(Cl)C(Cl)CC(Cl)C(Cl)C(Cl)CCl (centres undefined),-0.0955% (inactive)
22,CC(C)(O)c1ccc(CNC(=O)c2cccnc2Oc2ccc(F)cc2)cc1,-0.171% (inactive)
23,CC(CSC(=O)c1ccccc1)C(=O)N1C[C@@H](Sc2ccccc2)C[C@H]1C(=O)O (some centres undefined),1.39% [at 15.8 µM] (inactive)
24,CCCCC/C=C\C/C=C\CCCCCCCC(=O)NC(C)c1ccccc1 (centres undefined),-27.7% [at 35.3 µM] (inactive)
25,CN1Cc2cc(C(=O)N3CCC(C4CCNCC4)CC3)ccc2NC(CC(=O)O)C1=O (centres undefined),-2.12% [at 35.3 µM] (inactive)
26,COc1cc2nc(N(C)CCCNC(=O)C3CCCO3)nc(N)c2cc1OC (centres undefined),-10.7% [at 35.3 µM] (inactive)
27,COC(C)(C)CCO,2.13% (inactive)

# Assay: qHTS RealTime-Glo MT Cell Viability Assay in HEK293 cells - 40 hour (AID 1224874); also: nearly all actives have a fitted effect of over 50% in size; also: potency is read from the fitted curve at half-maximal effect
# Conditions: RealTime-Glo luminescence; max response: stronger effect = lower value
# In short: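 qHTS format; HEK293 cells with NanoLuc/prosubstrate reagent, 37 C/5% CO2 for 5 h pre-dosing; compounds 23 nL in DMSO; luminescence at each time point reflects viable cells.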
Structure (SMILES),max response,Potency
O=C(NCC1CN(c2ccc(N3CCOCC3=O)cc2)C(=O)O1)c1ccc(Cl)s1 (centres undefined),-20.3% (inactive),
CC(COCCO)OCCO (centres undefined),4.24% (inactive),
CCC(C)(C)CC,-9.85% (inactive),
CCN(CC)CCNc1ccc(CNC=O)c2sc3ccc(OC)cc3c(=O)c12,,8.71 µM (active)
CC[N+](C)(CC)CCOC(=O)C(O)(c1ccccc1)C1CCCCC1 (centres undefined),6.78% (inactive),
CN1CCC(N(Cc2cccs2)c2ccccc2)CC1,-14.7% (inactive),
C=C(C)C(=O)OCC,2.67% (inactive),
NCCCN1CCOCC1,-9.34% (inactive),
CC(=O)[O][Al],3.87% (inactive),
CC(=O)[O][Al][O]C(C)=O,6.93% (inactive),
CCCCOC(=O)CCCCCCCC(=O)OCCCC,2.76% (inactive),
CCCCC(CC)COC(=O)CCCCCCCCC(=O)OCC(CC)CCCC (centres undefined),1.51% (inactive),
C[Si](C)(CCCN)O[Si](C)(C)CCCN,-16% (inactive),
CCC(C)O (centres undefined),7.73% (inactive),
Nc1cccc([N+](=O)[O-])c1,1.66% (inactive),
NS(=O)(=O)c1ccc(N2CCCCS2(=O)=O)cc1,-0.0797% (inactive),
Cc1ncc(CO)c(C=O)c1O,0.556% (inactive),
OC[C@H]1O[C@@H](OCCc2ccc(O)cc2)[C@H](O)[C@@H](O)[C@@H]1O,7.46% (inactive),
Nc1ccc([N+](=O)[O-])c(C(F)(F)F)c1,-6.2% (inactive),
CC(C)OC(=O)C(C)N(C(=O)c1ccccc1)c1ccc(F)c(Cl)c1 (centres undefined),-29.8% (inactive),
C[C@@H](c1ncncc1F)C(O)(Cn1cncn1)c1ccc(F)cc1F (some centres undefined),3.08% (inactive),
OC(C#CCN1CCCC1)(c1ccccc1)c1ccccc1,-8.96% (inactive),
CCC(Cl)CCC(Cl)C(Cl)CC(Cl)C(Cl)C(Cl)CCl (centres undefined),0.988% (inactive),
O=[N+]([O-])c1ccc(NCCO)c(OCCO)c1,-13.3% (inactive),
CC(CSC(=O)c1ccccc1)C(=O)N1C[C@@H](Sc2ccccc2)C[C@H]1C(=O)O (some centres undefined),-5.01% (inactive),
CCCCC/C=C\C/C=C\CCCCCCCC(=O)NC(C)c1ccccc1 (centres undefined),-16.2% (inactive),
CN1Cc2cc(C(=O)N3CCC(C4CCNCC4)CC3)ccc2NC(CC(=O)O)C1=O (centres undefined),5.98% (inactive),
COC(C)(C)CCO,1.17% (inactive),
